Only some compounds are listed: those with a hit (about 6.6% of all), similar ones and a draw of the others.
Anthrax LF inh2 = Bacillus anthracis LF protease inhibitors, primary screen, biochemical, multiplex microsphere, MLPCN library; inhibition, % at 10 µM; Lethal factor (Bacillus anthracis), P15917; actives 0.12% (n = 360,000); multiplex microsphere protease cleavage assay; AID 588501, 2011; note: plate controls were buffer without enzyme for full effect and enzyme alone for no effect
Mtb FBA inh = Mtb FBA enzyme inhibitors, primary screen, biochemical, fluorescence, strain H37Rv. Fructose-bisphosphate aldolase (Mycobacterium tuberculosis (strain ATCC 25618 / H37Rv)), …. purified M. tuberculosis FBA, fluorescence read-out. inhibition, % at 1 µM. actives 2.3% (n = 360,000). AID 588726, 2011; in the data active = inhibition above about 27%;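 note: 0% = vehicle and 100% = reference inhibitor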
Target sequence (P9WQA3 whole entry, looked up): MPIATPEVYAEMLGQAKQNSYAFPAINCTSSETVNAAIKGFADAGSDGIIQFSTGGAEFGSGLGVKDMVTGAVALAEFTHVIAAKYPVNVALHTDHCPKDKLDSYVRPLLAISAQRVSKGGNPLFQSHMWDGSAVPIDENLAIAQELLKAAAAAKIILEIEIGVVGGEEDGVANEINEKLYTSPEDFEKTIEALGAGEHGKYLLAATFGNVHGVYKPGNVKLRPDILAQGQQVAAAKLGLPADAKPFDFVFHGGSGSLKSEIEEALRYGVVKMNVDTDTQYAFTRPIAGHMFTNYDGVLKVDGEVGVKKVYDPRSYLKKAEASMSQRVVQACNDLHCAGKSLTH
Bead autofluor = flagged as autofluorescent in microsphere protease counterscreen; compound autofluorescence counterscreen, microsphere flow cytometry; hits give high values; fluorescence intensity (test concentration not listed); actives 3.1% (n = 360,000); AID 624483; in the data active = fluorescence intensity above about 16000; inconclusive = no clear call, values can overlap the other calls
BoNT F protease = BoNT/F light chain protease inhibitors, primary screen, biochemical, flow cytometry, MLPCN library. Multiplex microsphere protease cleavage assay. inhibition, % at 10 µM. actives 0.22% (n = 360,000). AID 588497, 2011; in the data active = inhibition above about 35%, passing the limit was not always enough; inconclusive = no clear call, values can overlap the other calls; note: plate controls were buffer without enzyme for full effect and enzyme alone for no effect
BoNT-A LC inh2 = BoNT/A light chain protease inhibitors, primary screen, biochemical, flow cytometry, MLPCN library; multiplex microsphere protease substrate cleavage; inhibition, % at 10 µM; actives 0.17% (n = 360,000); note: plate controls were buffer without enzyme for full effect and enzyme alone for no effect
GDH-TPI counter = GDH-TPI coupling enzyme inhibitors, primary screen, artefact control for M. tuberculosis FBA inhibitor project, biochemical, absorbance, full deck. actives 1.2% (n = 360,000). inhibition, % at 4.8 µM. GDH-TPI coupled enzyme counterscreen, NADH absorbance; in the data active = inhibition above about 30%;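 note: 0% = DMSO wells and 100% = wells lacking the enzyme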
Starred values were filed as active, the others as inactive. Cut-off read from the data, not from the text of the source, unless noted: active = inhibition above about 30%; inconclusive = no clear call, values can overlap the other calls; inactive = below that.

Results for CCOc1ccc(Oc2cc(C)nc(SC)n2)nn1 ?
Anthrax LF inh2: 2; Mtb FBA inh: -2; Bead autofluor: 3616; BoNT F protease: -11; BoNT-A LC inh2: -1; GDH-TPI counter: -8

What do the screens show for `CC1=C(C(=O)N2CCOCC2)CC(CC(=O)NC2CC2)C(=O)N1Cc1ccccc1` (configuration not stated)?
Anthrax LF inh2: 3; Mtb FBA inh: 0; Bead autofluor: 2755; BoNT F protease: -1; BoNT-A LC inh2: 0; GDH-TPI counter: 14

Results for Cc1c(O)c(=O)c2ccccc2n1C ?
Anthrax LF inh2: 0; Mtb FBA inh: 150*; Bead autofluor: 3972; BoNT F protease: 5; BoNT-A LC inh2: 0; GDH-TPI counter: 25

Results for CCOC(=O)c1c(C)[nH]c(C(=O)COC(=O)CN2C(=O)C3CCCCC3C2=O)c1C (configuration not stated) ?
Anthrax LF inh2: 7; Mtb FBA inh: 0; Bead autofluor: 9323; BoNT F protease: -1; BoNT-A LC inh2: 2; GDH-TPI counter: 6

Results for Cc1cc(C)nc(N2CCCC(C(=O)NCCC3=CCCCC3)C2)n1 (configuration not stated) ?
Anthrax LF inh2: 0; Mtb FBA inh: 4; Bead autofluor: 9682; BoNT F protease: -4; BoNT-A LC inh2: 0; GDH-TPI counter: 4

Results for Cc1cc(NC(=O)CSc2nc3ccccc3c(=O)n2CCCC(=O)NCc2ccccc2)n[nH]1 ?
Anthrax LF inh2: -2; Mtb FBA inh: -4; Bead autofluor: 16651*; BoNT F protease: -10; BoNT-A LC inh2: -2; GDH-TPI counter: 11

How did COc1ccccc1NC(=O)Nc1ccc2c(c1)OCCO2 do in these assays?
Anthrax LF inh2: -4; Mtb FBA inh: -2; Bead autofluor: 9310; BoNT F protease: -4; BoNT-A LC inh2: 0; GDH-TPI counter: 11

Results for COc1ccc2cc(/C=C/C(=O)N3CCN(CC(=O)N4CCCCCC4)CC3)ccc2c1 ?
Anthrax LF inh2: 0; Mtb FBA inh: 30*; Bead autofluor: 5951; BoNT F protease: 5; BoNT-A LC inh2: 0; GDH-TPI counter: 14

How did COc1ccc(NCC(=O)N/N=C/C=C\c2ccccc2)cc1 do in these assays?
Anthrax LF inh2: -2; Mtb FBA inh: -1; Bead autofluor: 7085; BoNT F protease: 4; BoNT-A LC inh2: 3; GDH-TPI counter: 31*

Results for COc1ccc(-c2cc(=Nc3c(C)n(C)n(-c4ccccc4)c3=O)c3ccccc3o2)cc1 ?
Anthrax LF inh2: -1; Mtb FBA inh: active; Bead autofluor: 4476; BoNT F protease: -4; BoNT-A LC inh2: -1; GDH-TPI counter: 17

What do the screens show for `COC(=O)c1cc(Br)cn1S(=O)(=O)c1ccccc1`?
Anthrax LF inh2: -9; Mtb FBA inh: 0; Bead autofluor: 3064; BoNT F protease: 0; BoNT-A LC inh2: 2; GDH-TPI counter: -3

Results for CCN(CC)c1ccc(/C=N/c2sc3c(c2C#N)C2CCN3CC2)c(O)c1 ?
Anthrax LF inh2: 14; Mtb FBA inh: -6; Bead autofluor: 22519*; BoNT F protease: 24; BoNT-A LC inh2: 18; GDH-TPI counter: 11

Results for O=C(CCSc1nnc2scc(-c3ccccc3)n12)NCc1ccc2c(c1)OCO2 ?
Anthrax LF inh2: -10; Mtb FBA inh: -3; Bead autofluor: 16498*; BoNT F protease: -2; BoNT-A LC inh2: -2; GDH-TPI counter: 18

Results for COc1ccc(-c2cn3cccnc3n2)cc1Br ?
Anthrax LF inh2: 2; Mtb FBA inh: active; Bead autofluor: 2546; BoNT F protease: 4; BoNT-A LC inh2: 1; GDH-TPI counter: 13

What do the screens show for `O=C(COc1ccc(S(=O)(=O)NCc2ccccc2)cc1Cl)N1CCOCC1`?
Anthrax LF inh2: 0; Mtb FBA inh: 4; Bead autofluor: 23739*; BoNT F protease: 0; BoNT-A LC inh2: 0; GDH-TPI counter: 1

What do the screens show for `Cc1cc(OCC(=O)N2CCC(C(N)=O)CC2)c2c3c(c(=O)oc2c1)CCCC3`?
Anthrax LF inh2: -1; Mtb FBA inh: 17; Bead autofluor: 5243; BoNT F protease: -4; BoNT-A LC inh2: 0; GDH-TPI counter: -2

How did CCOC(=O)Nc1ccc(S(=O)(=O)Nc2nc(C)cc(C)n2)cc1 do in these assays?
Anthrax LF inh2: 0; Mtb FBA inh: -2; Bead autofluor: 24252*; BoNT F protease: -6; BoNT-A LC inh2: -4; GDH-TPI counter: 6

Results for Nc1ccccc1C(=O)NNc1ncc(C(F)(F)F)cc1Cl ?
Anthrax LF inh2: -1; Mtb FBA inh: 11; Bead autofluor: 22928*; BoNT F protease: -4; BoNT-A LC inh2: inconclusive; GDH-TPI counter: 12

What do the screens show for `CCOc1ccc(NC(=O)c2ccco2)cc1`?
Anthrax LF inh2: 1; Mtb FBA inh: -4; Bead autofluor: 24897*; BoNT F protease: -5; BoNT-A LC inh2: inconclusive; GDH-TPI counter: 6

What do the screens show for `O=c1ccc2cc3c(-c4ccccc4)coc3cc2o1`?
Anthrax LF inh2: -4; Mtb FBA inh: 12; Bead autofluor: 3005; BoNT F protease: 2; BoNT-A LC inh2: 0; GDH-TPI counter: 9

Results for COc1ccc2nc(NC(=O)CSc3nnc(C)s3)sc2c1 ?
Anthrax LF inh2: 0; Mtb FBA inh: -1; Bead autofluor: 21301*; BoNT F protease: -4; BoNT-A LC inh2: -2; GDH-TPI counter: -4

What do the screens show for `CCC1CCCCN1Cc1ccc(CNS(=O)(=O)c2ccc3c(c2)oc(=O)n3C)o1` (configuration not stated)?
Anthrax LF inh2: -2; Mtb FBA inh: 2; Bead autofluor: 22053*; BoNT F protease: -10; BoNT-A LC inh2: -6; GDH-TPI counter: -6

How did COc1cccc(-c2nnc3sc(-c4ccccn4)nn23)c1 do in these assays?
Anthrax LF inh2: 2; Mtb FBA inh: 3; Bead autofluor: 2173; BoNT F protease: -6; BoNT-A LC inh2: 0; GDH-TPI counter: 11

Results for CCOC(=O)SC1=N/C(=C\c2ccc(N(C)C)cc2)C(=O)S1 ?
Anthrax LF inh2: 20; Mtb FBA inh: -10; Bead autofluor: 19076*; BoNT F protease: 14; BoNT-A LC inh2: 24; GDH-TPI counter: 9

How did CC(=O)Nc1ccc(S(=O)(=O)Nc2ccc(S(=O)(=O)Nc3nc(C)cc(C)n3)cc2)cc1 do in these assays?
Anthrax LF inh2: 0; Mtb FBA inh: -2; Bead autofluor: 3056; BoNT F protease: -4; BoNT-A LC inh2: 4; GDH-TPI counter: 4

How did CC(OC(=O)C1CCCCC1)C(=O)Nc1cccc([N+](=O)[O-])c1 (configuration not stated) do in these assays?
Mtb FBA inh: -1; GDH-TPI counter: -1
